DT40 TDP1 CPT: growth inhibition of DT40 Tdp1-/-;hTDP1 cells with camptothecin (screen for TDP1 inhibitors) | chicken DT40 Tdp1-/-;hTDP1 cells + 20 nM CPT, ATP luminescence, 48 h | Potency, µM (series often up to 46.2 µM), hits mostly inhibitors | actives 12% (n = 420,000) | AID 686979; also: nearly all actives have a fitted effect of over 55% in size
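Chicken DT40 Tdp1-/- cells complemented with human TDP1, 400 cells/well, exposed to compounds plus 20 nM camptothecin for at least 48 h at 37 C; viability read as ATP content by CellTiter-Glo luminescence.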
VP16 counter: inhibits Gal4-VP16 luciferase reporter, ROR gamma counter-screen; Drosophila S2 Gal4-VP16 UAS-luciferase, luminescence, 20 h; actives 3.5% (n = 310,000); Potency, µM (doses to about 53.6 µM), most hits filed as inhibitors;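 also: Gal4-VP16 expression switched on by copper sulfate through the metallothionein promoter; nearly all actives have a fitted effect of over 50% in size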
RORgamma inh: ROR gamma (mouse) transcription inhibition; P51450; Drosophila S2 Gal4-RORgamma UAS-luciferase reporter, 20 h; Potency, µM (doses to about 53.6 µM), most hits filed as inhibitors; actives 5.4% (n = 310,000); AID 2551; also: nearly all actives have a fitted effect of over 60% in size
Target sequence (P51450 whole entry, looked up, the tested form may be a part): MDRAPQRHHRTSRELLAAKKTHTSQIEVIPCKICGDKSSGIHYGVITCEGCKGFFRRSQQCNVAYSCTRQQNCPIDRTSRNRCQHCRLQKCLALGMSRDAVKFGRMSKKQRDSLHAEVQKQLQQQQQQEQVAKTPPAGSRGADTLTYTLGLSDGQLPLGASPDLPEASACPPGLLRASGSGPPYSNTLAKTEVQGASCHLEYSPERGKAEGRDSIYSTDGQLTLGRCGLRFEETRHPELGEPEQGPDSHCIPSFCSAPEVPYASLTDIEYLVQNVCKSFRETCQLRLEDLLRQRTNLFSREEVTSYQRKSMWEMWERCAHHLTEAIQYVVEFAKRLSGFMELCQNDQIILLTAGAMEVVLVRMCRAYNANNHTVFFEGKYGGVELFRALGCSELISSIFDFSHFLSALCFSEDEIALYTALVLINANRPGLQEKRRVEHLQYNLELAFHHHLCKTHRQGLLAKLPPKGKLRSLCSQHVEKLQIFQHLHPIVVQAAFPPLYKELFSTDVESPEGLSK
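Read-out: Photinus luciferase luminescence; inhibitors lower reporter signal. Insect Schneider cells with Gal4-ROR gamma fusion under metallothionein promoter, UAS reporter; 700 uM final copper sulfate induction, 20 hr, ambient temperature.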
ELG1 DNA repair: inhibitors of ELG1-dependent DNA repair in HEK293T cells; HEK293T ELG1-luciferase reporter, luminescence, 16 h; DNA damage induced by 5-fluorouridine; Potency, µM (highest dose often 46.1 µM), hits mostly inhibitors; actives 2.3% (n = 330,000); also: nearly all actives have a fitted effect of over 55% in size
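5-Fluorouridine DNA damage + compound/DMSO, 2,000 cells/well, 16 h, 37 °C/5% CO2. ONE-Glo, 30 min RT, luminescence. Readout = decrease in reporter signal.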
IL-1B inflam inh: inhibitors of inflammasome signaling (IL-1 beta secretion); actives 4.7% (n = 360,000); THP-1 LPS/ATP IL-1B secretion, AlphaLISA, 16 h; stronger effect = lower value; activity change, % at 57.5 µM; in the data active = activity change below about -50%; inconclusive = mostly about -30% to -49%
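THP-1 cells pretreated 1 hr with compounds (up to 57.5 uM final), then stimulated with LPS (250 ng/mL final) plus ATP (1.25 mM final); secreted IL-1B measured by AlphaLISA after 16 hr, decreased signal indicating inhibition.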
DT40 TDP1 no CPT: qHTS for Inhibitors of human tyrosyl-DNA phosphodiesterase 1 (TDP1): qHTS in cells in absence of CPT; Potency, µM (highest dose often 46.2 µM), hits mostly inhibitors; actives 15% (n = 420,000); DT40 Tdp1-/- hTDP1 cells, no CPT, ATP luminescence, 48 h; also: nearly all actives have a fitted effect of over 55% in size
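Luminescent ATP content (CellTiter-Glo) served as the growth readout. Knockout chicken DT40 cells expressing human TDP1 were exposed to compounds without camptothecin for a minimum 48 hr at 37 °C.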
A number is an active result; – = inactive; ? = inconclusive; · = no result shown; [ ] = dose if it differs, or a comment. The list is not random: actives were taken first. Their share in the collection is about 21%. Unless noted, calls follow the shape of the dose curve; as a rule, active = well fitted curve in the direction sought with a large enough effect; inconclusive = small, poorly fitted or top-dose-only effect, or another doubt; inactive = no such curve, though single readings can be large; an effect the other way counts as inactive or inconclusive.

SMILES | DT40 TDP1 CPT | VP16 counter | RORgamma inh | ELG1 DNA repair | IL-1B inflam inh | DT40 TDP1 no CPT
O=S1(=O)[C@H]2C[C@@H]3C=C[C@@]2(CN1Cc1ccc(Cl)cc1)O3 | – | – | – | – | – | –
Cc1cccc(C)c1NC(=S)NC1CCCCC1 | ? | 4.5µM | 6.3µM | – | – | ?
COc1cccc(-n2cc(C(=O)NCCCOC(C)C)c3ccccc3c2=O)c1 | – | – | – | – | – | –
CCCCn1c(/N=C/c2c[nH]c3ccccc23)nc2ccccc21 | ? | ? | ? | – | -52 | 21µM
Cn1c(=O)c(C(=O)NNC(=O)c2cccc(Cl)c2)c(O)c2ccccc21 | 18µM | 18µM | 14µM | – | ? | 13µM
CCOC(=O)CSc1n[nH]c(-c2cccnc2)n1 | – | – | – | – | -81.2 | –
CCc1cnc2c(c1SCC(=O)Nc1cc(Cl)ccc1OC)c(=O)n(C)c(=O)n2C | – | · | · | · | · | –
NNC(=O)Cn1nc(Cc2ccccc2)n(N)c1=O | – | · | · | – | – | –
Cc1ccccc1C(=O)Nc1cccc(-c2ccc3nncn3n2)c1 | 23µM | – | – | ? | – | 21µM
CCC(C)Nc1nc(N)c([N+](=O)[O-])c(N2CCCCCC2)n1 (stereo not drawn) | ? | – | – | – | ? | 2.6µM
CCN(C(=S)Nc1cccnc1)c1cccc2ccccc12 | – | – | – | – | – | –
Cc1ccc(-n2c(SCC(=O)N/N=C/c3ccc(C)s3)nnc2-c2ccccc2)cc1 | ? | – | ? | ? | -57 | ?
COc1ccc(NC(=O)c2cc(CN3CCCC3)on2)cc1Cl | – | · | · | · | · | –
CCOc1ccccc1N(CC)C(=O)c1cc2c(=O)n(CC)c3ccccc3c2s1 | 14.6µM | · | · | · | · | 16.4µM
COc1ccc(/C=N/Nc2ncnc3sc(C)c(C)c23)cc1 | 2.9µM | 4.5µM | ? | – | – | 4.1µM
Cc1ncc2c(c1CNC(=O)c1ccc3c(c1)OCO3)CCN(C(=O)c1scc3c1CCCC3)C2 | –[9.04 µM] | · | · | · | · | –
CN(C)S(=O)(=O)c1cccc(C(=O)C2=C3SC=C(c4ccccc4)N3CC2)c1 | ? | – | – | – | – | 23µM
Cc1ccc(C)c(Cn2c(=O)c3c(nc4n3CCN4c3ccc(F)cc3)n(C)c2=O)c1 | – | · | · | · | · | –
CCCCN(C(=O)CCN1C(=O)C2CC=CCC2C1=O)c1c(N)n(CCCC)c(=O)[nH]c1=O (stereo not drawn) | – | · | · | · | – | –
C=C1c2cccc(C(F)(F)F)c2O[C@H](C(=O)OCC)C1OC (mixture of isomers) | · | – | – | · | · | ·
CCOc1cc(CNCc2ccccn2)cc(Cl)c1OC | – | – | – | – | – | –
COc1ccc(CCNC(=O)C2CCCN(S(=O)(=O)c3ccc4c(c3)oc(=O)n4C)C2)cc1OC (stereo not drawn) | – | · | · | · | · | ?
COc1ccccc1NC(=O)C(C)Nc1ccc(C)c(Cl)c1 (stereo not drawn) | – | –[10 µM] | – | – | – | ?
CC1CC(Nc2ccccc2)c2ccccc2N1C(=O)c1ccco1 (stereo not drawn) | 23µM | – | – | – | – | 15µM
CCO[C@H]1c2c(ccc3ccc(=O)oc23)OC(C)(C)[C@H]1O | – | · | · | – | – | –
SMILES | DT40 TDP1 CPT | VP16 counter | RORgamma inh | ELG1 DNA repair | IL-1B inflam inh | DT40 TDP1 no CPT
COc1ccccc1CCc1nnc(CCC(=O)N(C)Cc2cccc3cnccc23)o1 | ? | – | – | ? | – | 23.1µM
Cc1ccnn1CC(=O)N/N=C/c1cn[nH]c1-c1ccc(F)cc1 | – | ? | 14.1µM | ? | – | –
CCOC(=O)c1cc2c(C)n(-c3ccc(OCC)cc3)c(C)c2cc(C(=O)OCC)c1=O | ? | – | – | – | – | 16.4µM
COc1ccc2c(c1)[C@H]1[C@H](CO2)[C@H](c2ccccc2)[C@]2(C)C(=O)N(CC3CCCO3)CC(=O)N12 (stereo partly drawn) | ? | · | · | – | – | ?
COc1cc2c(cc1OC)CN(CC(=O)Nc1ccc(C)cc1)CC2 | – | – | – | ? | – | –
Cc1ccccc1C(=O)NC1CCN(Cc2ccccc2)CC1 | – | – | – | – | – | –
COC(=O)C1CCN(c2nc(CN(C)C3CCOC3)nc3cc(OC)c(OC)cc23)CC1 (stereo not drawn) | –[9.04 µM] | · | · | · | · | –
CCOc1ccccc1NC(=O)c1cnccn1 | – | – | ? | – | -59 | –
CCOCCCn1c(=S)[nH]c2cc(C(=O)N3CCN(C4CCCCC4)CC3)ccc2c1=O | 23.1µM | – | – | – | – | ?
CC1CCN(CC(O)Cn2c3ccccc3c3ccccc32)CC1 (stereo not drawn) | – | – | – | – | -63 | ?
COc1ccc(CC(=O)Nc2nc(-c3ccccc3)c(C(C)=O)s2)cc1OC | ? | – | – | 18µM | ? | ?
COc1cc(CCC(=O)Nc2c(C(=O)N3CCN(c4ccccc4)CC3)oc3ccccc23)on1 | ? | – | – | ? | -61.4 | 16.4µM
CC(C)NC(=O)N1CCCC2(CCN(C(=O)c3cccc(F)c3)CC2)C1 | – | – | – | · | · | –
CC(C)c1ccc(CNC(=O)C2CCCN2S(=O)(=O)c2ccccc2)cc1 (stereo not drawn) | ? | – | – | ? | – | 12µM
Cc1ccc(CNC(=O)C2CCCCN2S(=O)(=O)c2ccc(F)cc2)cc1 (stereo not drawn) | 13µM | · | · | · | · | 26µM
O=C(Nc1ccccc1)C1Cc2c(-c3ccc(Cl)cc3)ccnc2O1 (stereo not drawn) | ? | · | · | · | -51 | ?
COc1ccc(CNC(=O)CN2C(=O)NC(C)(c3cccc(Br)c3)C2=O)cc1 (stereo not drawn) | – | – | – | – | – | –
O=C(Nc1ccc(Cl)cc1F)c1cc(S(=O)(=O)NCc2ccc3c(c2)OCO3)ccc1F | ? | · | · | · | · | –
O=C(C1CC=CCC1)N1CCCCCC1 (stereo not drawn) | – | · | · | · | – | –
COC(=O)c1cccc(NC(=S)NCc2ccco2)c1 | 16µM | – | ? | – | – | 15µM
